The values below come from PubChem BioAssay (NCI).

The panel holds about 83,000 compounds, 20% with a hit somewhere; the sample as a whole holds those more often.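 In brief: 96-well plates, 48 h treatment, single concentration, percent growth endpoint.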 Values without a mark were called inactive. Activity calls are given as the source filed them. The calls were made as follows: active = growth percent below 10; inactive = the rest.

Among the test systems are SR leukemia; RPMI-8226 leukemia; OVCAR-8 ovarian; OVCAR-5 ovarian; OVCAR-4 ovarian; IGROV1 ovarian; OVCAR-3 ovarian; HS 578T breast; NCI/ADR-RES ovarian; SK-OV-3 ovarian.
Common to all, as to assay: NCI-60 one-dose screen, 48 h (100 = growth as untreated, 0 = no growth, -100 = all killed)
What all share (details): 10 µM

With `Cc1ccc2nc(COc3ccc(C(=O)NNC(=S)NC(=O)c4ccccc4)cc3)[nH]c2c1`, the growth in the assay with SR leukemia was 25.8%; with RPMI-8226 leukemia, 64.9%; in the assay on OVCAR-8 ovarian, 42.1%; with OVCAR-5 ovarian it was 80.2%; in the assay on OVCAR-4 ovarian it was 57.3%; in the assay on IGROV1 ovarian, 53.4%. The growth in the assay with OVCAR-3 ovarian was 58.2%; with HS 578T breast, 60.5%; in the assay on NCI/ADR-RES ovarian it was -3.62% (active).
Turning to `COc1cc2c3c(n(CCCn4ccnc4)c(=O)c2cc1OC)-c1nc2c(cc1C3=O)OCO2`, the growth in the assay with SR leukemia is 13.8%; with RPMI-8226 leukemia it was 44.3%; in the assay with OVCAR-8 ovarian it was 43.6%; in the assay on OVCAR-5 ovarian, 57.2%; in the assay with OVCAR-4 ovarian, 80.9%; with SK-OV-3 ovarian, 18.3%. For the same compound, the growth in the assay with IGROV1 ovarian is 56%; in the assay with OVCAR-3 ovarian, 48.5%; in the assay with NCI/ADR-RES ovarian, 84.2%.
As for `COc1ccc(-c2cc(C(=O)N=Nc3c(O)[nH]c4ccc(Br)cc34)c3ccccc3n2)cc1`, the growth was 3.37% (active) in the assay on SR leukemia; 38.7% in the assay with RPMI-8226 leukemia; 8.79% (active) in the assay with OVCAR-8 ovarian; 51% in the assay on OVCAR-4 ovarian; 114% in the assay with SK-OV-3 ovarian; 12.3% in the assay with IGROV1 ovarian. Also, the growth in the assay on OVCAR-3 ovarian was 8.75% (active); in the assay with HS 578T breast, 61.6%; in the assay on NCI/ADR-RES ovarian, 43.2%.
As for `CC(=O)c1ccc(Nc2nc(SC(C)C)nc(-c3ccccc3)c2C#N)cc1`, the growth is 70% with SR leukemia; 90.3% with RPMI-8226 leukemia; 5.17% (active) in the assay with OVCAR-8 ovarian; 55.8% in the assay with OVCAR-5 ovarian; -19.1% (active) in the assay on OVCAR-4 ovarian; 8.92% (active) with IGROV1 ovarian. Besides, the growth in the assay on OVCAR-3 ovarian was 25.3%; with HS 578T breast, 28.2%; in the assay with NCI/ADR-RES ovarian, 1.21% (active).
Regarding `Cc1noc2c(Cc3ccc([N+](=O)[O-])cc3)nn(CC(=O)N/N=C/c3ccc(Br)cc3)c(=O)c12`, the growth with SR leukemia was 97.6%; in the assay with RPMI-8226 leukemia, 91.2%; with OVCAR-8 ovarian it was 48.9%; in the assay on OVCAR-4 ovarian, 17.9%; in the assay on SK-OV-3 ovarian it was 86.2%; in the assay on IGROV1 ovarian, 95.9%. In addition, the growth was 50.1% in the assay on OVCAR-3 ovarian, 41.5% in the assay on HS 578T breast and 88.5% in the assay on NCI/ADR-RES ovarian.
Regarding `COc1ccc(NC(=O)CSc2nnc(-c3ccc4nc(-c5ccc(Cl)cc5)[nH]c4c3)o2)cc1`, the growth in the assay with SR leukemia was 43.5%; in the assay on RPMI-8226 leukemia it was 56.5%; in the assay with OVCAR-8 ovarian it was 14.1%; in the assay on OVCAR-4 ovarian, -2.09% (active); with SK-OV-3 ovarian it was 101%; with IGROV1 ovarian, 78.4%. Besides, the growth in the assay with OVCAR-3 ovarian is 55.3%; in the assay on HS 578T breast, 35.2%; in the assay on NCI/ADR-RES ovarian it was 81.3%.
As to `O=C(Nc1ccc(Cl)c([N+](=O)[O-])c1)Nc1ccc(Cl)c([N+](=O)[O-])c1`, the growth in the assay with SR leukemia is 12.4%; in the assay on RPMI-8226 leukemia, -20.5% (active); with OVCAR-8 ovarian it was 20.7%; in the assay with OVCAR-5 ovarian it was 49.8%; in the assay on OVCAR-4 ovarian, 23.2%; in the assay with SK-OV-3 ovarian, 79.4%. Besides, the growth with IGROV1 ovarian is 15.3%; with OVCAR-3 ovarian, 9.61% (active); in the assay with NCI/ADR-RES ovarian, 6.5% (active).
As to `CC(=O)OC[C@@]1(C)C2CC[C@]3(C)C(CC=C4C5CC(C)(C)CC[C@]5(C(=O)Nc5ccccc5)CC[C@]43C)[C@@]2(C)C[C@@H](OC(C)=O)[C@@H]1OC(C)=O` (some centres not stated), the growth with SR leukemia was 17%; in the assay with RPMI-8226 leukemia it was 10.7%; in the assay on OVCAR-8 ovarian, 32.7%; in the assay on OVCAR-4 ovarian, 33.4%; in the assay with SK-OV-3 ovarian, 45.2%; in the assay with IGROV1 ovarian it was 45.1%. In addition, the growth with OVCAR-3 ovarian is 38.9%; in the assay on HS 578T breast it was 52.3%; in the assay with NCI/ADR-RES ovarian, 31.2%.
For the compound `Nc1nc(Nc2ccc(Cl)cc2)nn1Cc1cccc(Br)c1`, the growth was 30.6% with SR leukemia; 29.1% in the assay on RPMI-8226 leukemia; 54.9% with OVCAR-8 ovarian; 49.7% in the assay on OVCAR-5 ovarian; 46.8% in the assay on OVCAR-4 ovarian; 47.2% in the assay with SK-OV-3 ovarian. The growth with IGROV1 ovarian was 13%; with OVCAR-3 ovarian, 47.7%; in the assay with NCI/ADR-RES ovarian it was 25.7%.
Regarding `COC1=C[C@@]23CCC(=O)N2CCc2cc4c(cc2[C@H]3[C@H]1OC(=O)C(C)(C)O)OCO4`, the growth with SR leukemia was 96.1%; with RPMI-8226 leukemia, 92.3%; in the assay with OVCAR-8 ovarian, 109%; in the assay on OVCAR-5 ovarian it was 101%; in the assay with OVCAR-4 ovarian, 98.6%; in the assay on SK-OV-3 ovarian it was 120%. The growth in the assay on IGROV1 ovarian is 103%; in the assay with OVCAR-3 ovarian, 106%; with NCI/ADR-RES ovarian, 97.4%.
`Cc1ccc2nc3c(nc2c1)c1cc(I)ccc1n3CCN(C)C`: the growth in the assay on SR leukemia was 10.8%; in the assay with RPMI-8226 leukemia, 22%; with OVCAR-8 ovarian, 23.6%; with OVCAR-5 ovarian, 31.9%; in the assay on OVCAR-4 ovarian, 27.2%; in the assay with IGROV1 ovarian, 13.9%. The growth was 40.8% with OVCAR-3 ovarian, 23.9% with HS 578T breast and 12.5% in the assay on NCI/ADR-RES ovarian.
For the compound `CCOC(=O)C1=C(N)N(c2ccccc2)C2=C(C(=O)CC(C)(C)C2)C1c1ccccc1OC` (configuration not stated), the growth with SR leukemia is 95%; in the assay with RPMI-8226 leukemia, 100%; with OVCAR-8 ovarian, 108%; in the assay with OVCAR-5 ovarian, 103%; with OVCAR-4 ovarian, 102%; in the assay on IGROV1 ovarian, 96.9%. Also, the growth was 112% in the assay with OVCAR-3 ovarian and 106% in the assay with HS 578T breast.
On to `COc1ccc(/C(CSc2nnc(-c3c[nH]c4ccccc34)n2-c2ccccc2)=N/O)cc1`, for which the growth in the assay with SR leukemia is 10.9%; with RPMI-8226 leukemia it was 9.81% (active); in the assay on OVCAR-8 ovarian, 29.7%; with OVCAR-5 ovarian it was 55%; with OVCAR-4 ovarian it was 16.8%; in the assay with IGROV1 ovarian, 43.1%. Besides, the growth in the assay on OVCAR-3 ovarian was 30.5%; with HS 578T breast, 38.8%; with NCI/ADR-RES ovarian it was 38.2%.
With `Oc1ccc(/C=C2\CCCc3cc4ccc(O)cc4[o+]c32)c(O)c1`, the growth in the assay with SR leukemia was 15.3%; in the assay on RPMI-8226 leukemia, 50.6%; in the assay with OVCAR-8 ovarian, -56.9% (active); with OVCAR-5 ovarian it was 122%; in the assay with OVCAR-4 ovarian it was 42.9%; in the assay on IGROV1 ovarian, 21.4%. In addition, the growth was -45.1% (active) with OVCAR-3 ovarian, 52.3% in the assay with HS 578T breast and -24.7% (active) with NCI/ADR-RES ovarian.
As for `CN(C)CCNC(=O)OCCCCOc1cc(O)c2c(=O)cc(-c3ccccc3)oc2c1`, the growth in the assay on SR leukemia was -28.9% (active); in the assay on RPMI-8226 leukemia, -9.41% (active); in the assay with OVCAR-8 ovarian, 3.84% (active); in the assay with OVCAR-4 ovarian, -16.2% (active); with SK-OV-3 ovarian it was 99.1%; in the assay with IGROV1 ovarian, -9.88% (active). The results for the growth with OVCAR-3 ovarian, with HS 578T breast and in the assay on NCI/ADR-RES ovarian were -77.1% (active), 40.7% and 27.9%, respectively.
With `CCOC(=O)CNC(=O)CN(Cc1ccccc1)C(=O)[C@@]1(C)CCC[C@]2(C)[C@H]3C[C@H]4C(C(C)C)=C[C@]3(CC[C@H]21)[C@@H]1C(=O)OC(=O)[C@@H]14`, the growth with SR leukemia is 4.44% (active); with RPMI-8226 leukemia, 15.2%; in the assay with OVCAR-8 ovarian, 55.9%; in the assay on OVCAR-4 ovarian, 62.2%; in the assay with SK-OV-3 ovarian, 89.4%; with IGROV1 ovarian, 41.8%. Moreover, the growth in the assay on OVCAR-3 ovarian was 44.1%; in the assay with HS 578T breast, 60.3%; in the assay with NCI/ADR-RES ovarian it was 45.3%.
On to `NS(=O)(=O)c1ccc(NC(=O)CSc2ccc(-c3ccc(Cl)cc3)nn2)c(Br)c1`, for which the growth with SR leukemia is 66.4%; in the assay on RPMI-8226 leukemia, 72.5%; in the assay with OVCAR-8 ovarian, 3.04% (active); with OVCAR-4 ovarian, 29.8%; in the assay with SK-OV-3 ovarian it was 60.2%; in the assay on IGROV1 ovarian it was 63.4%. Moreover, the results for the growth with OVCAR-3 ovarian, in the assay with HS 578T breast and with NCI/ADR-RES ovarian were 7.69% (active), 4.72% (active) and 70%, respectively.
For the compound `CCOC(=O)C1=C(N)N(c2ccccc2)C2=C(C(=O)CC(C)(C)C2)C1c1ccc(Cl)cc1` (configuration not stated), the growth with SR leukemia is 13.1%; in the assay with RPMI-8226 leukemia it was 7.68% (active); with OVCAR-8 ovarian it was 61.1%; with OVCAR-5 ovarian, 57.6%; with OVCAR-4 ovarian it was 29.3%; in the assay with IGROV1 ovarian, 59.5%. Also, the growth is 51.6% with OVCAR-3 ovarian, 71.9% in the assay with HS 578T breast and 25.6% in the assay with NCI/ADR-RES ovarian.
For the compound `Cc1ccc(C(=O)NNC(=O)CSc2nc3ccccc3c(=O)[nH]2)cc1`, the growth is 73% in the assay on SR leukemia; 105% in the assay on RPMI-8226 leukemia; 97.8% in the assay with OVCAR-8 ovarian; 104% in the assay on OVCAR-5 ovarian; 104% in the assay on OVCAR-4 ovarian; 102% in the assay on IGROV1 ovarian. Also, the growth was 103% in the assay with OVCAR-3 ovarian, 97.5% with HS 578T breast and 101% in the assay on NCI/ADR-RES ovarian.
With `O=C(CSc1nnc(-c2ccc3nc(-c4ccc(Cl)cc4)[nH]c3c2)o1)Nc1ccc(Cl)cc1`, the growth was 3.21% (active) in the assay with SR leukemia; 0.0065% (active) with RPMI-8226 leukemia; -17.6% (active) in the assay with OVCAR-8 ovarian; -10.2% (active) in the assay on OVCAR-5 ovarian; -46.7% (active) in the assay on OVCAR-4 ovarian; -18.8% (active) in the assay with IGROV1 ovarian. In addition, the growth in the assay with OVCAR-3 ovarian was -15.4% (active); in the assay on HS 578T breast, -32.5% (active); in the assay on NCI/ADR-RES ovarian it was 11.8%.
Regarding `C=CCn1c(SCC(=O)Nc2ccc(C(=O)/C=C/c3ccccc3)cc2)nnc1-c1c[nH]c2ccccc12`, the growth with SR leukemia is 31.4%; in the assay on RPMI-8226 leukemia, 2.87% (active); in the assay on OVCAR-8 ovarian, 64.7%; with OVCAR-4 ovarian it was 61.9%; in the assay on SK-OV-3 ovarian it was 86.8%; in the assay on IGROV1 ovarian it was 42%. The growth with OVCAR-3 ovarian is 41.4%; in the assay on HS 578T breast it was 70.5%; in the assay on NCI/ADR-RES ovarian it was 85.4%.
Consider `O=C(/C=C/Nc1ccccc1)c1ccc2c(c1)Nc1ccccc1S2`, for which the growth with SR leukemia is 87.8%; with RPMI-8226 leukemia, 90.9%; in the assay with OVCAR-8 ovarian, 33.5%; in the assay on OVCAR-5 ovarian, 87.7%; in the assay on OVCAR-4 ovarian, 49.2%; in the assay on IGROV1 ovarian, 87.3%. In addition, the growth in the assay on OVCAR-3 ovarian was 91.1%; in the assay with HS 578T breast, 63%; with NCI/ADR-RES ovarian, 61.2%.
